# gsp antagonist: antagonizes gsp, the McCune-Albright syndrome mutation; gsp-mutant cells, cAMP HTRF, 30 min; Potency, µM (highest dose often 76.9 µM), most hits filed as inhibitors; 0.4% of 340,000 active; AID 624288; calls by dose curve; cell line not stated here;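 also: intracellular cAMP measured with PDE inhibitor Ro 20-1724 present during compound exposure; nearly all actives have a fitted effect of over 65% in size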
#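 G418-selected cells were plated in DMEM/10% FBS for 16-24 h at 37C, then treated with compounds plus the PDE inhibitor […] (300 uM solution added) for 30 min at 37C. Intracellular cAMP was measured by HTRF after 30 min lysis at room temperature.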
# TSHR antag: human thyrotropin receptor antagonism; P16473; TSHR-expressing cells, TSH-stimulated cAMP HTRF, 2 h; active compounds read low; activity change, negative = inhibition, % at 11.5 µM; 0.2% of 330,000 active;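 active = activity change below a set negative limit, meaning inhibition stronger than a set level, cut at about -70% in these data; inconclusive = activity change between two set negative limits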
#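 TSHR-expressing cells, 200/well, pre-treated with compound, then stimulated with EC80 TSH (4nM final) for 2 hours at 37 deg C. cAMP measured by competitive HTRF: anti-cAMP cryptate antibody in lysis buffer plus cAMP-d2, read after 30 minutes at room temperature.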
# gsp agonist: activates gsp, the McCune-Albright syndrome mutation; gsp mutant cells, cAMP HTRF, 30 min; Potency, µM (highest dose often 76.9 µM), actives largely listed as activators; 0.13% of 340,000 active; AID 624287; active = well fitted activation curve with a large enough effect; inconclusive = small, poorly fitted or top-dose-only effect, or another doubt; inactive = no such curve, though single readings can be large or run the other way; cell line not stated here;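 also: phosphodiesterase inhibitor Ro 20-1724 added with compounds to block cAMP breakdown; nearly all actives have a fitted effect of over 60% in size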
#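 Cells stably selected in G418 were plated at 2000/well, grown 16-24 hr, then given compounds in DMSO with the PDE inhibitor […] (300 uM solution added) for 30 min at 37C; cAMP was read by HTRF.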
# RXFP1 antagonist: RXFP1 (human) relaxin receptor antagonism. 0.59% of 350,000 active. activity change, negative = inhibition, % at 57.5 µM. Q9HBX9. HEK293-RXFP1, relaxin-stimulated cAMP HTRF, 30 min; active compounds read low;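 active = activity change of -60% or lower, but not beyond a set lower limit; inconclusive = change between -60% and -40%, or beyond the set limit; inactive = change above -40%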
# Target sequence (Q9HBX9 whole entry, looked up): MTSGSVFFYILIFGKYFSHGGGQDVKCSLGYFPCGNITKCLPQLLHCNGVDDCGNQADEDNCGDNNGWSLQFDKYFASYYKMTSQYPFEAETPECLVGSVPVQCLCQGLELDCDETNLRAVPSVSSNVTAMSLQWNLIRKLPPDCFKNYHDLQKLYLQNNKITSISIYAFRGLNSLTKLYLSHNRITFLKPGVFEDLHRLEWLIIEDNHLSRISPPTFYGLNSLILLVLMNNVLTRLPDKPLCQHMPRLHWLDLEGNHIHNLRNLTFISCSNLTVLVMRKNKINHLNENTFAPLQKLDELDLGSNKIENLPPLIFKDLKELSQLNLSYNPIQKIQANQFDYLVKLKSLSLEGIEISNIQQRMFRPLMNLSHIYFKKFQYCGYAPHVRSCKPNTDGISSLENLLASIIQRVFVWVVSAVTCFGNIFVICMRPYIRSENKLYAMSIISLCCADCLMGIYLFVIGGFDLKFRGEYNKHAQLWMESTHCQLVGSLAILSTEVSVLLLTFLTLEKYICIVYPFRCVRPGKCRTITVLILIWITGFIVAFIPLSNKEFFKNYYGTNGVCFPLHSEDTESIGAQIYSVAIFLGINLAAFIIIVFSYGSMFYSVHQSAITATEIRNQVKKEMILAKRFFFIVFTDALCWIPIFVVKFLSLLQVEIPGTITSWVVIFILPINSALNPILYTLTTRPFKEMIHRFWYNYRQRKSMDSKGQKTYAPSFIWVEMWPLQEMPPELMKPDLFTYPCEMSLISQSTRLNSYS
# RXFP1 agonist: agonists of human relaxin receptor RXFP1 | HEK293T-RXFP1 cAMP TR-FRET, 30 min; response scale: percent of porcine relaxin response, buffer zero | Potency, µM (highest dose often 57.5 µM), hits mostly activators | 0.3% of 370,000 active; active = well fitted activation curve with a large enough effect; inconclusive = small, poorly fitted or top-dose-only effect; also: nearly all actives have a fitted effect of over 60% in size
#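 HEK293 cells stably expressing RXFP1, treated 30 min at 37C with compounds plus PDE4 inhibitor Ro 20174; cAMP measured by HTRF TR-FRET. Normalized to buffer and 29 nM porcine relaxin; EC50 by Hill fit.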
# Hits are given with their value; 0 = inactive; ? = inconclusive; - = no result given; [ ] = remark or other dose. In the library only some 1% were active in any assay of this set; here they are far more common.
SMILES,gsp antagonist,TSHR antag,gsp agonist,RXFP1 antagonist,RXFP1 agonist
CC(CCC(=O)NN)C1CCC2C3CCC4CC(O)CCC4(C)C3CCC12C (stereo not given),0,-,0,0,-
CC(=O)Nc1ccc(NC(=O)CSc2ccc3nnc(-c4ccccn4)n3n2)cc1,0,0,?,0,8.9µM
N#Cc1c(C(F)(F)F)cc(-c2ccccc2Cl)[nH]c1=O,28.2µM,0,0,-110.0,0
CS(=O)(=O)N(Cc1ccccc1)c1ccc(C(=O)N2CCN(c3cccc(Cl)c3)CC2)cc1,0,-92,0,0,0
Cc1ccc(-n2cc3c(-c4cccc(Br)c4)nnc(C)c3n2)cc1,0,0,?,0,0
O=C(CC(NCc1cccnc1)C(=O)O)Nc1ccc(F)cc1 (stereo not given),-,-,-,0,0
COc1cc(CCC(=O)NCc2ccc3c(c2)CCN3C(=O)c2ccc(F)cc2)cc(OC)c1OC,-,-,-,0,0
O=C(CSc1nc(-c2ccc(F)cc2)[nH]c1-c1ccc(F)cc1)Nc1ccc2c(c1)OCCO2,-,-,-,?,0
O=C(/C=C/c1ccc(O)c(O)c1)c1ccccc1O,0,0,0[15.4 µM],0,0
O=C(Nc1cccc(C(F)(F)F)c1)c1cc(-c2ccc(Cl)cc2)on1,-,-,-,-,0
CCCC(=O)NCC1(N(C)C)CCCCC1,-,-,-,0,0
O=C(c1cc(COc2cccc3cnccc23)on1)N1CCCC(CCCO)C1 (stereo not given),35µM,?,0,0,0
COc1ccc(OC)c(NC(=O)c2cc3oc4ccccc4c3cc2O)c1,?,0,31.6µM,0,0
O=S(=O)(c1ccc(Cl)cc1)c1nnn2c1nc(N1CCCCC1)c1sccc12,-,-,-,0,0
Cc1ccc(C)c(N2CCN(C(=O)CCS(=O)(=O)c3ccc4c(c3)CCN4C(=O)C3CC3)CC2)c1,0,-82,0,0,0
CCCn1c(SCC(=O)N2CCc3ccccc3C2)nc2c1c(=O)n(C)c(=O)n2C,0,0,32µM,0,?
COc1ccc(CCNC(=O)c2c([S-])n(-c3ccc(C)cc3)c3cccc[n+]23)cc1,0,0,0,0,0
Cc1cccc(CNC(=O)c2oc3c(c2C)-c2nn(Cc4ccccc4Cl)cc2CC3)c1,-,-,-,-66,0
COCCn1nnnc1C(c1ccccn1)N1CCN(c2cc(Cl)ccc2C)CC1 (stereo not given),0,0,0,0,0
Cc1ccccc1CN1CCc2nc(N3CCN(c4ccccn4)CC3)ncc2C1,-,-,-,0,0
O=C(Nc1ccccc1N1CCOCC1)c1ccccc1NS(=O)(=O)c1ccc(F)c(F)c1,3.5µM,0,0,0,0
Cc1nc2ccccc2n1CC(=O)N/N=C\C=C\c1ccccc1,0,-81,0,0,0
O=C(COCc1cc(-c2ccc(F)cc2)on1)Nc1cccc(C(F)(F)F)c1,-,-,-,0,0
O=C(Nc1ccccc1)c1cnc(N2CCCCC2)c2ccccc12,-,-,-,-68.3,0
Cc1c(C(=O)N(C)c2cccc(C(F)(F)F)c2)sc2nc3n(c(=O)c12)CCCCC3,-,-,-,0,0
SMILES,gsp antagonist,TSHR antag,gsp agonist,RXFP1 antagonist,RXFP1 agonist
COc1ccc(Cn2ccnc2SCC(=O)NCc2ccccc2)cc1,-,-,-,0,0
CNC(=O)C1CCC(Cn2c(=O)c3sccc3n(CC(=O)NCc3ccc(F)cc3)c2=O)CC1 (stereo not given),-,-,-,0,0
CC1CCCN(CCCNC(=O)c2nn(C)c3c2CS(=O)(=O)c2ccccc2-3)C1 (stereo not given),0,0,0,-84,0
N#Cc1c(NC(=O)CSc2nnc(-c3ccccc3)o2)sc2c1CCCC2,22µM,0,0,0,0
CCOc1ccc2oc(C(=O)OCC(=O)N3C(C)CCCC3C)c(C)c2c1 (stereo not given),?,-78.9,?,0,0
O=C(CSc1nc2c(cnn2-c2ccc(F)cc2)c(=O)[nH]1)Nc1ccc(Br)cc1,-,-,-,-,0
COc1ccc(-n2c(SCC(=O)Nc3cc(C)cc(C)c3)nc3c(oc4ccccc43)c2=O)cc1,-,-,-,-,0
N#CCNC(=O)C1c2ccccc2Oc2ccccc21,0,0,0[15.4 µM],0,0
CCOC(=O)c1cnc2ccc(OCC)cc2c1NCc1ccccc1OC,31.6µM,0,0[15.4 µM],0,0
COc1ccc2c(c1)c(=O)oc1cc(O)ccc12,0,0,?,0,0
CCc1ccc(NC(=O)CN2C(=O)C3CCCN3c3ccc(S(=O)(=O)N(CC)CC)cc32)cc1 (stereo not given),-,-,-,0,0
CC(=O)N(C1=C(Cl)C(=O)c2ccccc2C1=O)C1CCCCC1,?,-82,0[15.4 µM],-99,0
COc1ccc(N(C(=O)c2ccncc2)S(=O)(=O)c2ccc(Cl)cc2)cc1,50µM,0,?,0,0
O=C(CN1CCCCCC1)Nc1ccc(Oc2ccccc2)cc1,0,0,0,-64,0
CCCc1ccc(S(=O)(=O)N2CCC(Oc3ccc(-n4cnnn4)cc3)CC2)cc1,-,-,-,0,0
Cc1cc(C)n(C(C)CC(=O)Nc2cccc(C#N)c2)n1 (stereo not given),-,-,-,0,0
COc1ccc(C(=O)Nc2ccc(Nc3ccccc3)cc2)cc1[N+](=O)[O-],28.2µM,0,0,0,0
COc1ccc(NC(=O)Cn2c(SCc3ccc(F)cc3)nc3cccnc32)cc1OC,-,-,-,0,0
O=C(NCCS(=O)(=O)N1CCN(c2ccccc2)CC1)C1CC(=O)N(c2ccc(F)cc2)C1 (stereo not given),0,0,0,0,0
CCOC(=O)c1c(C)[nH]c(-c2csc(C)n2)c1C,0,0,0[15.4 µM],-67,0
Cc1ccc(CN2CCN(C3CCN(C(=O)c4ccccc4)CC3)C(=O)C2=O)cc1,-,-,-,0,0
COc1ccccc1CN1CCNC(=O)C1=O,-,-,-,-,0
COc1ccc(N2CCN(c3cnc4ccccc4n3)CC2)cc1,0,0,?,0,0
Cc1cccc(-n2c(-c3ccc(Br)o3)n[nH]c2=S)c1,0,-,0,0,-
CC1CCCN(S(=O)(=O)c2ccc3c(c2)c(=O)nc2ccc(Cl)cn23)C1 (stereo not given),40µM,0,?,0,0
SMILES,gsp antagonist,TSHR antag,gsp agonist,RXFP1 antagonist,RXFP1 agonist
CC(=O)N1CCc2cc(CNC(=O)Nc3ccc(Br)c(C)c3)ccc21,-,-,-,-,0
Cc1cccc(OCC(=O)Nc2nc3ccc([N+](=O)[O-])cc3s2)c1C,0,-76,0,0,0
O=C(CSc1n[nH]c(=O)n1C1CC1)Nc1cc(Cl)ccc1Oc1ccccc1,35µM,0,0,0,0
Cc1ccc(-n2c(=S)[nH]c3sc4c(c3c2=O)CCC4)cc1,0,0,0[15.4 µM],0,12.6µM
Cc1cccc(CNC(=O)c2oc3c(c2C)-c2nn(Cc4cccc(Cl)c4)cc2CC3)c1,-,-,-,?,0
O=c1cc(-c2ccccc2)[nH]n1-c1ccccc1,0,-,0,-73,-

# Source: PubChem
